Test [1] concerns the target Cytochrome P450 2C19 (Homo sapiens) (UniProt P33261). Kind of test: Cytochrome P450 Family 2 Subfamily C Member 19 (CYP2C19) small molecule antagonists: luciferase reporter qHTS assay (AID 1671197). Also: nearly all actives have a fitted effect of over 65% in size. Also: potency is read from the fitted curve at half-maximal effect. In short, it runs like this:
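Light output is proportional to CYP2C19 activity: proluciferin substrate is converted to luciferin, then detected by a luciferin detection reagent that also stops the 1 h, 37C NADPH-driven reaction. Ketoconazole serves as positive control.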
(In general: In a reporter assay the amount or activity of a reporter protein is the signal.)

Test [2] deals with Cytochrome P450 1A2 (Homo sapiens) (UniProt P05177). Kind of test: Cytochrome P450 Family 1 Subfamily A Member 2 (CYP1A2) small molecule antagonists: luciferase reporter qHTS assay (AID 1671199). Also: nearly all actives have a fitted effect of over 50% in size. Also: potency is read from the fitted curve at half-maximal effect. The gist of the method:
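Read-out is luminescence from luciferin detection reagent (20 min) proportional to CYP1A2 activity; compounds in DMSO preincubated 10 min with enzyme and proluciferin substrate, then NADPH regeneration solution, 1 h, room temperature.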

The target in test [3] is Voltage-gated inwardly rectifying potassium channel KCNH2 (Homo sapiens) (UniProt Q12809). Kind of test: Human Ether-a-go-go-Related Gene (hERG) channel small molecule antagonists: fluorescence cell-based qHTS assay (AID 1671200).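 Also: hERG-expressing U2OS cells given a thallium stimulus after FluxOR II dye loading; series mostly up to about 77 µM; nearly all actives have a fitted effect of over 50% in size.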 The gist of the method: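 Thallium served as the potassium surrogate; its influx into dye-loaded U2OS cells carrying the channel was measured by fluorescence over 2 min.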
Voltage-gated inwardly rectifying potassium channel KCNH2 (Homo sapiens), sequence (Q12809 whole entry, looked up): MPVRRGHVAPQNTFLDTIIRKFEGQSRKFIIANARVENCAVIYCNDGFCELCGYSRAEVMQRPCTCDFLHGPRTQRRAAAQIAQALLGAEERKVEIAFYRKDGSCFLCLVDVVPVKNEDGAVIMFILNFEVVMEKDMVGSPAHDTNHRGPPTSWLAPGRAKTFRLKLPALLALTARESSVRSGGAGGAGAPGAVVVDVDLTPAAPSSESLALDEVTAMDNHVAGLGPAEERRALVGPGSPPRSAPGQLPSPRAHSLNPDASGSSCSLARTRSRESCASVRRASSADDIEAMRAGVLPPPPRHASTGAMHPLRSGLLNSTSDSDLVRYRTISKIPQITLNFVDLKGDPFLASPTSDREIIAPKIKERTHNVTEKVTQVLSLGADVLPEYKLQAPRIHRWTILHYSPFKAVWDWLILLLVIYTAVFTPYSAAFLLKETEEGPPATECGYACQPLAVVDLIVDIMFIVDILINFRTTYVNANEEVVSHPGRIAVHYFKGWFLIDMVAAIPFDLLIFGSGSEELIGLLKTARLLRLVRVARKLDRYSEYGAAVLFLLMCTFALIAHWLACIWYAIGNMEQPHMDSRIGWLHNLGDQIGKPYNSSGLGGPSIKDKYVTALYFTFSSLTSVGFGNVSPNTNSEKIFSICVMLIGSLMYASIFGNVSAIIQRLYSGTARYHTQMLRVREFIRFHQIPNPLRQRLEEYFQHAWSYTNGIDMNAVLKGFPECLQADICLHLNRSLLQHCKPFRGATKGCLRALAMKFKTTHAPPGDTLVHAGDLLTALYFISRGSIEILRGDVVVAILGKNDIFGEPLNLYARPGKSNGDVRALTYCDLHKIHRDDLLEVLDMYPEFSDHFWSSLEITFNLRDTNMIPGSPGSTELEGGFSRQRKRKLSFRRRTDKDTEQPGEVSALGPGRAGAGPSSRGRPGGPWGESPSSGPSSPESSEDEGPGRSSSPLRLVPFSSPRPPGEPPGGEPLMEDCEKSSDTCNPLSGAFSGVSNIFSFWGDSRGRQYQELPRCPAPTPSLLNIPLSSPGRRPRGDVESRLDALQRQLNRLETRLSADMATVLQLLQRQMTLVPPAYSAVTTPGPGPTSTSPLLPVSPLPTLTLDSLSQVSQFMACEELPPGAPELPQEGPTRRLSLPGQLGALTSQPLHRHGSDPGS
Background: The hERG channel carries a current that helps repolarise heart muscle cells.

The target of test [4] is Cytochrome P450 3A4 (Homo sapiens) (UniProt P08684). Kind of test: Cytochrome P450 Family 3 Subfamily A Member 4 (CYP3A4) small molecule antagonists: luciferase reporter qHTS assay (AID 1671201). Also: nearly all actives have a fitted effect of over 50% in size. Also: potency is read from the fitted curve at half-maximal effect. In short, it runs like this: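 Relative luminescence units after 20 min with luciferin detection reagent served as read-out. Beforehand, CYP3A4 turned over a proluciferin substrate for 1 h at room temperature with NADPH regeneration, following 10 min compound preincubation.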
Cytochrome P450 3A4 (Homo sapiens), sequence (P08684 whole entry, looked up): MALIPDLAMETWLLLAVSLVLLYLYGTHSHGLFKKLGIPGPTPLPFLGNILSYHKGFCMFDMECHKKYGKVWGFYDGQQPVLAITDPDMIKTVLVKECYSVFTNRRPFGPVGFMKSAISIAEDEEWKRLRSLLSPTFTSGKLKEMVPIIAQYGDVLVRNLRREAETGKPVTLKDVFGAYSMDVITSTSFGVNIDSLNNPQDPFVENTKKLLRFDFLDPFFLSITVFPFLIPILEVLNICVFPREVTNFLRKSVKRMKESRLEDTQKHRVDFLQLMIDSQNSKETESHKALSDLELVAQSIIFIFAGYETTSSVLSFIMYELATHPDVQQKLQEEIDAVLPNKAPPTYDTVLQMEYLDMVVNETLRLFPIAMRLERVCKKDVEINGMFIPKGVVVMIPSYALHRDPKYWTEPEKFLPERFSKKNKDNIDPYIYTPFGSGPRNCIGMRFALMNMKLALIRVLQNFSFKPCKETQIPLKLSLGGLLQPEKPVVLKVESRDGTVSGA

The results in this text go back to PubChem BioAssay (Tox21).

Each structure is given as a SMILES string. Results filed as inconclusive are left out. Activity calls are given as the source filed them. Calls follow the shape of the dose curve; as a rule, active = well fitted curve in the direction sought with a large enough effect in the repeat runs; inconclusive = weak or mixed curves; inactive = no such curve, though single readings can be large; an effect the other way counts as inactive or inconclusive.

Cytochrome P450 1A2 (Homo sapiens), sequence (P05177 whole entry, looked up): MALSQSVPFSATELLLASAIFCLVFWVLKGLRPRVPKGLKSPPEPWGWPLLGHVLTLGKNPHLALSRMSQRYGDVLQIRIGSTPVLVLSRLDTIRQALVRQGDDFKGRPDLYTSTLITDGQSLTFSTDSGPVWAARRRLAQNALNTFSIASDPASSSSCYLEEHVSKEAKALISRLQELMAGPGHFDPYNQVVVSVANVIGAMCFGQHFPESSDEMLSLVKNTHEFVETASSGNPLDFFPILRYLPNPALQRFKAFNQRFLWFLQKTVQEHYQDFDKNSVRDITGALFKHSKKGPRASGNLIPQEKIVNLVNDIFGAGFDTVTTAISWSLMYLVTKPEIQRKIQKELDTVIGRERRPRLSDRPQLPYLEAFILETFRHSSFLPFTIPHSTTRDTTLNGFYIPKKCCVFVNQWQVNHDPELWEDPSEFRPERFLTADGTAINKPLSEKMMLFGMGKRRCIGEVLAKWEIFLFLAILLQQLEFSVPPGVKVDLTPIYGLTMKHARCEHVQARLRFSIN
Cytochrome P450 2C19 (Homo sapiens), sequence (P33261 whole entry, looked up): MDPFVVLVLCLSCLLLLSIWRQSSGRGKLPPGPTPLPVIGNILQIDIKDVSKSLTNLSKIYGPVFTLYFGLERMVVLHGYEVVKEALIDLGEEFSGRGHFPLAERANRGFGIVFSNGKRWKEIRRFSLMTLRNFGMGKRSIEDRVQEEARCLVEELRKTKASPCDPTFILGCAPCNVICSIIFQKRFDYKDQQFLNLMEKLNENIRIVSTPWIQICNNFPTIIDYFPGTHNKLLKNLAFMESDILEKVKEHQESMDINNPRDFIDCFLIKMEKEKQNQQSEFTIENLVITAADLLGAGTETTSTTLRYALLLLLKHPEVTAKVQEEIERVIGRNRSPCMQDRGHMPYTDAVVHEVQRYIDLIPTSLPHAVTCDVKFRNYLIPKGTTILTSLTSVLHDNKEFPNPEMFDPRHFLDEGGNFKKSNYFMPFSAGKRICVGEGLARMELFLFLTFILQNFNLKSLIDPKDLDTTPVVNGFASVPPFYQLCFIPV

As to `CCCCOC(=O)/C=C\C(=O)OCCCC`, the Potency in test [1] was 3.28 µM (active); in test [2], 7.34 µM (active). Moreover, the Potency result in test [3] was “inactive”.
Consider `CC(=O)N(CC(=O)N(C)C)c1ccccc1`, for which the Potency entry in test [1], in test [2], in test [3] and in test [4] was “inactive” each time.
Take `O=[N+]([O-])c1cc[n+]([O-])cc1`: the Potency in test [1] is 35.6 µM (active); in test [2], 31.7 µM (active); in test [4], 63.3 µM (active). In addition, in test [3], the Potency result was “inactive”.
Turning to `CC(=O)CC(=O)c1ccccc1`, the results for the Potency in test [1], in test [2] and in test [4] were 31.9 µM (active), 40.2 µM (active) and 63.7 µM (active), respectively. Also, in test [3], the Potency entry is “inactive”.
Turning to `CCCCCCCCN(C)C`, the Potency result in test [1], in test [2], in test [3] and in test [4] was “inactive” each time.
On to `CC(=O)c1ccc2c(c1)[C@H](NC(=O)c1ccc(F)cc1)[C@@H](O)C(C)(C)O2`, for which the Potency result in test [1] and in test [3] was “inactive” each time. The Potency in test [2] was 33.5 µM (active); in test [4] it was 29.9 µM (active).
Turning to `C=C(C)C(=O)OCCN(C)C`, the Potency in test [1] and in test [4] was 36 µM (active) throughout. The Potency result in test [2] and in test [3] was “inactive” each time.
For the molecule `O=C1Nc2cc(Cl)ccc2Oc2ccccc21`, the values for the Potency in test [1] and in test [2] were 15.5 µM (active) and 1.95 µM (active), respectively. Further, the Potency result in test [3] and in test [4] was “inactive” each time.
For the molecule `FC(F)(F)C(F)(F)C(F)(F)C(F)(F)C(F)(F)C(F)(F)CCI`, the Potency result in test [1], in test [2], in test [3] and in test [4] was “inactive” each time.
On to `O=C=NC1CCC(CC2CCC(N=C=O)CC2)CC1` (stereo not given), for which the Potency in test [1] was 79.6 µM (active); in test [2], 44.8 µM (active); in test [4], 3.99 µM (active). For the same molecule, the Potency entry in test [3] is “inactive”.
Take `CC(=O)OCCc1ccccc1`: the Potency result in test [1], in test [2] and in test [3] was “inactive” each time.
Turning to `Cc1cc(O)ccc1N`, the Potency in test [1] was 17.9 µM (active); in test [2], 17.9 µM (active); in test [4], 11.3 µM (active). The Potency entry in test [3] is “inactive”.
Take `CCCOc1ccc2nc(NC(=O)OC)[nH]c2c1`: the Potency entry in test [1], in test [2], in test [3] and in test [4] was “inactive” throughout.
